Marburg entry inh: Marburg virus entry inhibition; Marburg virus pseudotyped entry inhibition, cell reporter; Potency, µM (titrated, usually from 37.8 µM), without a hit: top-dose activity change, negative = inhibition, hits mostly inhibitors; 1.8% of 300,000 active; calls by dose curve; tested in HEK293 cells; also: potency is read from the fitted curve at half-maximal effect
LASV entry inh: blocks Lassa virus binding to or entry into cells | Lassa virus pseudotype entry inhibition, cell reporter | Potency, µM (doses to about 37.9 µM), for inactives: at the highest dose activity change, negative = inhibition, most hits filed as inhibitors | 1.2% of 300,000 active | AID 540256; calls by dose curve; tested in HEK293 cells; also: potency is read from the fitted curve at half-maximal effect; nearly all actives have a fitted effect of over 50% in size
FBPA Giardia inh: blocks Giardia fructose-bisphosphate aldolase activity; A8B2U2; purified Giardia FBPA; Potency, µM (highest dose often 59.6 µM), for the others: top-dose activity, negative = inhibition, most hits filed as inhibitors; 0.71% of 290,000 active; also: potency is read from the fitted curve at half-maximal effect; nearly all actives have a fitted effect of over 55% in size
Target sequence (A8B2U2 whole entry, looked up): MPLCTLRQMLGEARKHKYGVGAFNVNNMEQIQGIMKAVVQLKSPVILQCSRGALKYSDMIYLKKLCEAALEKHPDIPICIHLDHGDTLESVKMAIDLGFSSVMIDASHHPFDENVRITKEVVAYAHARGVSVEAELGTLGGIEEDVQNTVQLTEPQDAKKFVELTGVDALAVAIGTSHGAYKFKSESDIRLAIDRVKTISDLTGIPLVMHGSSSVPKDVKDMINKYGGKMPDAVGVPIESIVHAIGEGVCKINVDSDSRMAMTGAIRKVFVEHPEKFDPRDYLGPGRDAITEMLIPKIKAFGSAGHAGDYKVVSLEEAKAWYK
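40 nM FBPA preincubated 10 min at RT with compound (up to 57.5 uM final), then substrate plus GAPDH/TPI/NAD/arsenate coupling and diaphorase/resazurin added. Fluorescence read after 20 min at RT, 525/598 nm.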
FMDV antiviral: blocks foot and mouth disease virus; FMDV antiviral cell-based qHTS; Potency, µM (highest dose often 57.9 µM), inactives show at the top dose activity change, negative = inhibition, most hits filed as inhibitors; 1.2% of 410,000 active; AID 1159524; calls by dose curve; tested in HEK293T cells; also: read-out not given here; potency is read from the fitted curve at half-maximal effect; nearly all actives have a fitted effect of over 45% in size
HCV inhibitor: HCV inhibition; Huh7.5.1 HCVcc-Cre infection, luciferase reporter, 44 h; Potency, µM (highest dose often 41.8 µM), inactives show top-dose activity change, negative = inhibition, usual class: inhibitors; 3.4% of 340,000 active; AID 651820; also: potency is read from the fitted curve at half-maximal effect
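After 44 h co-culture of compound, cells and HCVcc-Cre (~0.5 moi), substrate is added for 15 min at room temperature and luciferase measured over 15 sec. Cells were seeded at 1,000/well and pre-cultured 4 h.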
HCMV antiviral: blocks human cytomegalovirus replication; HFF cells, HCMV-luciferase reporter, 72 h; hits give low values; activity change, negative = inhibition, % at 57.5 µM; 4.5% of 410,000 active; AID 1259415; in the data active = activity change below about -60%; inconclusive = no clear call, values can overlap the other calls; inactive = above about -39%
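After 16 h attachment at 37C, HFF cells received test compound and HCMV-luciferase (1 PFU/cell); reporter luminescence read 72 h later, data normalized against buffer-only and known inhibitor Salinomycin.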
* hit, by the source's call; [ ] = remark or other dose. Most compounds without a hit are left out; they make up all but 8.3% or so of the library. Unless noted, calls follow the shape of the dose curve; as a rule, active = well fitted curve in the direction sought with a large enough effect; inconclusive = small, poorly fitted or top-dose-only effect, or another doubt; inactive = no such curve, though single readings can be large; an effect the other way counts as inactive or inconclusive. % is scaled to controls: 0 for no effect and ±100 for the full control effect.

CCCNC(=O)Nc1nc2ccccc2s1 was read as FBPA Giardia inh -3%, FMDV antiviral -5%, HCV inhibitor 0% and HCMV antiviral 20.
Screening CC(=O)NC(NC(=S)Nc1ccc(S(N)(=O)=O)cc1)C(Cl)(Cl)Cl (centres undefined) returned FBPA Giardia inh -6%, FMDV antiviral -20%, HCV inhibitor 13% and HCMV antiviral 18.
`NC(=O)c1sc2nc3c(c(-c4ccco4)c2c1N)CCC3` gave Marburg entry inh -18%, LASV entry inh -14%, FBPA Giardia inh inconclusive, HCV inhibitor 22µM* and HCMV antiviral -73*.
`NC(=O)C[C@@H](N)C(=O)O` gave FMDV antiviral -13%.
Screening CC(C)(C)C(=O)Nc1ccc(N=Nc2ccccc2)cc1 returned Marburg entry inh inconclusive, LASV entry inh inconclusive, FBPA Giardia inh -1%, FMDV antiviral 18µM*, HCV inhibitor inconclusive and HCMV antiviral -62*.
O=C(Nc1ccc(F)c(Cl)c1)C1CCN(S(=O)(=O)c2ccc3c(c2)CCCN3C(=O)C2CCC2)CC1 was read as LASV entry inh inconclusive, FMDV antiviral inconclusive and HCMV antiviral -38.
Screening COc1ccccc1C(=O)Nc1nc(-c2ccc3c(c2)OCCO3)cs1 returned FBPA Giardia inh 3%, FMDV antiviral -2%, HCV inhibitor 6% and HCMV antiviral -63*.
For CCC1(c2cccc(Cl)c2)NC(=O)N(Cc2cc(C(=O)OC)c(C)o2)C1=O (centres undefined) the results were Marburg entry inh -4%, LASV entry inh -8%, FBPA Giardia inh 17%, FMDV antiviral 28µM*, HCV inhibitor inconclusive and HCMV antiviral 22.
`COc1ccc(N(CC(=O)N2CCN(c3cccc(C)c3)C(C)C2)S(=O)(=O)c2c(C)n[nH]c2C)cc1` (centres undefined) gave Marburg entry inh inconclusive, LASV entry inh inconclusive, FBPA Giardia inh -9%, FMDV antiviral -25%, HCV inhibitor -3% and HCMV antiviral -77*.
Screening O=C(COCc1cc(-c2ccc(F)cc2)on1)Nc1cc(F)ccc1F returned LASV entry inh inconclusive, FMDV antiviral 0% and HCMV antiviral 5.
CCCOc1ccc(NC(=O)CC2C(=O)N(c3cccc(C)c3)C(=O)N2CCc2ccncc2)cc1 (centres undefined) was read as LASV entry inh -3%[46.1 µM], FMDV antiviral -12% and HCMV antiviral -7.
For COc1cc(/C=C/c2nc3ccccc3c(=O)n2-c2cccc(O)c2)ccc1O the results were Marburg entry inh inconclusive, LASV entry inh 1.3µM*, FBPA Giardia inh 0%, FMDV antiviral inconclusive, HCV inhibitor inconclusive and HCMV antiviral 0.
For Cc1cccc(OCC(=O)Nc2ccc3c(c2)nc(CCN2CCC(C)CC2)n3C)c1 the results were FBPA Giardia inh -13%, FMDV antiviral -16%, HCV inhibitor inconclusive and HCMV antiviral -69*.
Screening COc1ccc(N2CCN(C(=O)c3[nH]c4ccc(OC)cc4c3C)CC2)cc1 returned Marburg entry inh inconclusive, LASV entry inh -16%[46.1 µM], FBPA Giardia inh 4%, FMDV antiviral 10%, HCV inhibitor 15% and HCMV antiviral 19.
Cc1ccc2nc(-c3ccncc3)c(NC3CCCC3)n2c1 was read as FBPA Giardia inh 1%, FMDV antiviral -24%, HCV inhibitor inconclusive and HCMV antiviral -65*.
For C=CCn1c(SCC(=O)Nc2cc(C)on2)nnc1C1COc2ccccc2O1 (centres undefined) the results were Marburg entry inh 12%[46.1 µM], LASV entry inh -1%[46.1 µM], FBPA Giardia inh 7%, FMDV antiviral -2%, HCV inhibitor -4% and HCMV antiviral -9.
Screening CCOc1ccc(-n2c(C)c(C(=O)O)c3cc(OC)ccc32)cc1 returned Marburg entry inh 6.3µM*, LASV entry inh inconclusive, FBPA Giardia inh -8%, FMDV antiviral -2%, HCV inhibitor 2% and HCMV antiviral inconclusive.
CN1/C(=C\C=C2C(=O)NC(=S)NC2=O)C(C)(C)c2ccccc21 was read as Marburg entry inh inconclusive, LASV entry inh -22%[46.1 µM], FBPA Giardia inh -4%, FMDV antiviral -18%, HCV inhibitor -23% and HCMV antiviral -20.
`Cc1cc(C)nc(SCc2cn3c(C)cccc3n2)n1` gave Marburg entry inh -4%, LASV entry inh -6%, FBPA Giardia inh -11%, FMDV antiviral 14%, HCV inhibitor -13% and HCMV antiviral -12.
